Assay results from PubChem BioAssay AID1159580 (chemical genetic matrix, 2015).
Among all 5,500 compounds or so, about 2,000 (36%) were called active. About 18% were inconclusive and are not listed. Rule as the data show it: active = normalized growth mostly below about 0.91 (no sharp cut-off); inconclusive = no clear call, values can overlap the other calls; inactive = mostly above about 0.92. The list shows a part of the results.

Assay: chemical genetic growth profiling, strain panel (AID 1159580);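 also: tested at 20 µM; growth read once vehicle control cultures reached saturation at 30 °C; 1 = growth at the plate median or of vehicle wells; lower values mean less growth of the strain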
Conditions: growth OD
[1] = S. cerevisiae deletion strains, locus YCL061C, strain MRC1, stronger effect = lower value
[2] = S. cerevisiae deletion strains, locus YHR030C, strain SLT2, stronger effect = lower value
[3] = S. cerevisiae deletion strains, locus YJL187C, strain SWE1, stronger effect = lower value

Measured: normalized growth

CNS(=O)(=O)c1cc(Br)ccc1S(=O)c1ccccc1C(=O)O (stereo not given)
inactive: S. cerevisiae deletion strains, locus YAL013W, strain DEP1, stronger effect = lower value 1 | S. cerevisiae deletion strains, locus YBR229C, strain ROT2, stronger effect = lower value 1 | [1] 1 | S. cerevisiae deletion strains, locus YDL101C, strain DUN1, stronger effect = lower value 1.05 | S. cerevisiae deletion strains, locus YDR150W, strain NUM1, stronger effect = lower value 1.01 | S. cerevisiae deletion strains, locus YEL061C, strain CIN8, stronger effect = lower value 1.02 | S. cerevisiae deletion strains, locus YGR078C, strain PAC10, stronger effect = lower value 1.01 | [2] 0.98 | S. cerevisiae deletion strains, locus YHR087W, strain rtc3, stronger effect = lower value 1.03 | [3] 1 | S. cerevisiae deletion strains, locus YJR043C, strain POL32, stronger effect = lower value 1 | S. cerevisiae deletion strains, locus YJR075W, strain HOC1, stronger effect = lower value 0.997 | S. cerevisiae deletion strains, locus YKL190W, strain CNB1, stronger effect = lower value 0.982 | S. cerevisiae deletion strains, locus YLR039C, strain RIC1, stronger effect = lower value 1.01 | S. cerevisiae deletion strains, locus YLR058C, strain SHM2 (second series), stronger effect = lower value 0.992 | S. cerevisiae deletion strains, locus YLR085C, strain ARP6, stronger effect = lower value 0.983 | S. cerevisiae deletion strains, locus YLR262C, strain YPT6, stronger effect = lower value 1.02 | S. cerevisiae deletion strains, locus YMR219W, strain ESC1, stronger effect = lower value 1.01 | S. cerevisiae deletion strains, locus YMR263W, strain SAP30, stronger effect = lower value 0.984 | S. cerevisiae deletion strains, locus YMR307W, strain GAS1, stronger effect = lower value 0.942 | S. cerevisiae deletion strains, locus YNL153C, strain GIM3, stronger effect = lower value 1.03 | S. cerevisiae deletion strains, locus YNL298W, strain CLA4 (second series), stronger effect = lower value 0.995 | S. cerevisiae deletion strains, locus YNL322C, strain KRE1, stronger effect = lower value 1.01 | S. cerevisiae deletion strains, locus YNR030W, strain Alg12, stronger effect = lower value 1.03 | S. cerevisiae deletion strains, locus YOL006C, strain TOP1, stronger effect = lower value 0.975 | S. cerevisiae deletion strains, locus YPL055C, strain LGE1, stronger effect = lower value 1.04 | S. cerevisiae deletion strains, locus YPL241C, strain CIN2, stronger effect = lower value 1.04 | S. cerevisiae deletion strains, locus YPR135W, strain CTF4, stronger effect = lower value 1.15 | S. cerevisiae strains, strain wild type, stronger effect = lower value 0.968
active: S. cerevisiae deletion strains, locus YML094W, strain GIM5, stronger effect = lower value 1.15 [resistant]

CNS(=O)(=O)c1ccc(NC(=O)c2ccccc2C(=O)O)cc1
inactive: S. cerevisiae deletion strains, locus YAL021C, strain ccr4, stronger effect = lower value 1 | S. cerevisiae deletion strains, locus YAL026C, strain drs2, stronger effect = lower value 1 | S. cerevisiae deletion strains, locus YAL030W, strain snc1, stronger effect = lower value 1 | S. cerevisiae deletion strains, locus YBL061C, strain skt5, stronger effect = lower value 0.993 | S. cerevisiae deletion strains, locus YBR009C, strain hhf1, stronger effect = lower value 0.998 | S. cerevisiae deletion strains, locus YBR023C, strain chs3, stronger effect = lower value 1 | S. cerevisiae deletion strains, locus YBR171W, strain sec66, stronger effect = lower value 0.996 | S. cerevisiae deletion strains, locus YBR231C, strain swc5, stronger effect = lower value 0.991 | S. cerevisiae deletion strains, locus YBR279W, strain paf1, stronger effect = lower value 1 | S. cerevisiae deletion strains, locus YCL011C, strain gbp2, stronger effect = lower value 0.993 | S. cerevisiae deletion strains, locus YCL016C, strain dcc1, stronger effect = lower value 1 | [1] 1 | S. cerevisiae deletion strains, locus YCL069W, strain vba3, stronger effect = lower value 1 | S. cerevisiae deletion strains, locus YCR088W, strain abp1, stronger effect = lower value 0.999 | S. cerevisiae deletion strains, locus YDL005C, strain med2, stronger effect = lower value 1 | S. cerevisiae deletion strains, locus YDL040C, strain nat1, stronger effect = lower value 1 | S. cerevisiae deletion strains, locus YDR001C, strain nth1, stronger effect = lower value 0.996 | S. cerevisiae deletion strains, locus YDR069C, strain doa4, stronger effect = lower value 0.995 | S. cerevisiae deletion strains, locus YDR137W, strain rgp1, stronger effect = lower value 1.01 | S. cerevisiae deletion strains, locus YDR159W, strain sac3, stronger effect = lower value 0.982 | S. cerevisiae deletion strains, locus YDR195W, strain ref2 0.977 | S. cerevisiae deletion strains, locus YDR297W, strain sur2, stronger effect = lower value 0.995 | S. cerevisiae deletion strains, locus YDR334W, strain swr1, stronger effect = lower value 1 | S. cerevisiae deletion strains, locus YDR335W, strain msn5, stronger effect = lower value 1 | S. cerevisiae deletion strains, locus YDR392W, strain spt3, stronger effect = lower value 0.968 | S. cerevisiae deletion strains, locus YEL003W, strain gim4, stronger effect = lower value 0.994 | S. cerevisiae deletion strains, locus YEL037C, strain rad23, stronger effect = lower value 1.01 | S. cerevisiae deletion strains, locus YEL061C, strain CIN8 (second series), stronger effect = lower value 0.999 | S. cerevisiae deletion strains, locus YER015W, strain faa2, stronger effect = lower value 0.989 | S. cerevisiae deletion strains, locus YER016W, strain bim1, stronger effect = lower value 1.01 | S. cerevisiae deletion strains, locus YER111C, strain swi4, stronger effect = lower value 1 | S. cerevisiae deletion strains, locus YER155C, strain BEM2 (second series), stronger effect = lower value 1 | S. cerevisiae deletion strains, locus YFR010W, strain ubp6, stronger effect = lower value 1.01 | S. cerevisiae deletion strains, locus YGL167C, strain pmr1, stronger effect = lower value 0.993 | S. cerevisiae deletion strains, locus YGL173C, strain kem1, stronger effect = lower value 0.997 | S. cerevisiae deletion strains, locus YGL227W, strain vid30, stronger effect = lower value 0.998 | S. cerevisiae deletion strains, locus YGL240W, strain doc1, stronger effect = lower value 0.988 | S. cerevisiae deletion strains, locus YGL253W, strain hxk2, stronger effect = lower value 0.998 | S. cerevisiae deletion strains, locus YHR013C, strain ard1, stronger effect = lower value 0.997 | S. cerevisiae deletion strains, locus YHR027C, strain rpn1, stronger effect = lower value 0.992 | [2] 0.995 | S. cerevisiae deletion strains, locus YHR079C, strain IRE1, stronger effect = lower value 0.992 | S. cerevisiae deletion strains, locus YHR142W, strain chs7, stronger effect = lower value 1.02 | S. cerevisiae deletion strains, locus YJL092W, strain hpr5, stronger effect = lower value 0.995 | S. cerevisiae deletion strains, locus YJL095W, strain BCK1 (second series), stronger effect = lower value 0.99 | S. cerevisiae deletion strains, locus YJL095W, strain BCK1, stronger effect = lower value 0.981 | S. cerevisiae deletion strains, locus YJL115W, strain asf1, stronger effect = lower value 0.995 | S. cerevisiae deletion strains, locus YJL129C, strain trk1, stronger effect = lower value 1.02 | S. cerevisiae deletion strains, locus YJL154C, strain vps35, stronger effect = lower value 0.997 | S. cerevisiae deletion strains, locus YJL164C, strain tpk1, stronger effect = lower value 1.01 | S. cerevisiae deletion strains, locus YJL166W, strain qcr8, stronger effect = lower value 0.998 | [3] 0.99 | S. cerevisiae deletion strains, locus YJR066W, strain TOR1, stronger effect = lower value 0.931 | S. cerevisiae deletion strains, locus YKL160W, strain elf1, stronger effect = lower value 1.01 | S. cerevisiae deletion strains, locus YKR026C, strain gcn3, stronger effect = lower value 0.979 | S. cerevisiae deletion strains, locus YKR091W, strain srl3, stronger effect = lower value 0.994 | S. cerevisiae deletion strains, locus YLL001W, strain dnm1, stronger effect = lower value 1.01 | S. cerevisiae deletion strains, locus YLL026W, stronger effect = lower value 0.995 | S. cerevisiae deletion strains, locus YLL041C, strain sdh2, stronger effect = lower value 1 | S. cerevisiae deletion strains, locus YLR027C, strain aat2, stronger effect = lower value 1 | S. cerevisiae deletion strains, locus YLR113W, strain HOG1, stronger effect = lower value 0.969 | S. cerevisiae deletion strains, locus YLR221C, strain rsa3, stronger effect = lower value 1 | S. cerevisiae deletion strains, locus YLR258W, strain gsy2, stronger effect = lower value 0.998 | S. cerevisiae deletion strains, locus YLR262C, strain YPT6 (second series), stronger effect = lower value 0.992 | S. cerevisiae deletion strains, locus YLR320W, strain mms22, stronger effect = lower value 1 | S. cerevisiae deletion strains, locus YLR342W, strain FKS1, stronger effect = lower value 0.994 | S. cerevisiae deletion strains, locus YLR357W, strain rsc2, stronger effect = lower value 0.994 | S. cerevisiae deletion strains, locus YLR370C, strain arc18, stronger effect = lower value 0.995 | S. cerevisiae deletion strains, locus YLR384C, strain iki3, stronger effect = lower value 0.992 | S. cerevisiae deletion strains, locus YML120C, strain ndi1, stronger effect = lower value 0.992 | S. cerevisiae deletion strains, locus YMR058W, strain fet3, stronger effect = lower value 0.998 | S. cerevisiae deletion strains, locus YMR125W, strain sto1, stronger effect = lower value 0.994 | S. cerevisiae deletion strains, locus YMR129W, stronger effect = lower value 1.01 | S. cerevisiae deletion strains, locus YMR205C, strain PFK2, stronger effect = lower value 0.967 | S. cerevisiae deletion strains, locus YMR231W, strain pep5, stronger effect = lower value 0.998 | S. cerevisiae deletion strains, locus YNL071W, strain lat1, stronger effect = lower value 1.01 | S. cerevisiae deletion strains, locus YNL183C, strain NPR1, stronger effect = lower value 0.933 | S. cerevisiae deletion strains, locus YNL209W, strain ssb2, stronger effect = lower value 0.997 | S. cerevisiae deletion strains, locus YNL248C, strain rpa49, stronger effect = lower value 0.998 | S. cerevisiae deletion strains, locus YNL322C, strain KRE1 (second series), stronger effect = lower value 0.998 | S. cerevisiae deletion strains, locus YNR049C, strain mso1, stronger effect = lower value 1 | S. cerevisiae deletion strains, locus YOR001W, strain rrp6, stronger effect = lower value 1 | S. cerevisiae deletion strains, locus YOR070C, strain gyp1, stronger effect = lower value 0.999 | S. cerevisiae deletion strains, locus YOR080W, strain dia2, stronger effect = lower value 0.994 | S. cerevisiae deletion strains, locus YOR083W, strain WHI5, stronger effect = lower value 0.997 | S. cerevisiae deletion strains, locus YOR106W, strain vam3, stronger effect = lower value 1.01 | S. cerevisiae deletion strains, locus YOR231W, strain MKK1, stronger effect = lower value 0.991 | S. cerevisiae deletion strains, locus YOR265W, strain rbl2, stronger effect = lower value 1.01 | S. cerevisiae deletion strains, locus YOR270C, strain vph1, stronger effect = lower value 1.03 | S. cerevisiae deletion strains, locus YOR290C, strain snf2, stronger effect = lower value 0.995 | S. cerevisiae deletion strains, locus YPL051W, strain arl3, stronger effect = lower value 1.02 | S. cerevisiae deletion strains, locus YPL078C, strain atp4, stronger effect = lower value 1.02 | S. cerevisiae deletion strains, locus YPL106C, strain sse1, stronger effect = lower value 0.984 | S. cerevisiae deletion strains, locus YPL240C, strain hsp82, stronger effect = lower value 0.992 | S. cerevisiae deletion strains, locus YPL256C, strain CLN2, stronger effect = lower value 0.987
